# Assay outcomes (PubChem BioAssay)
# Shown are actives, neighbours in structure and some others; about 0.54% of the full set was active somewhere.
# IDH1 R132H inh – qHTS for Inhibitors of mutant isocitrate dehydrogenase 1 (IDH1): qHTS; 390,000 tested, 0.093% active; AID 602179, 2012; Potency, µM (highest dose often 76.6 µM), for inactives: top-dose activity change, negative = inhibition, hits mostly inhibitors; Isocitrate dehydrogenase [NADP] cytoplasmic (Homo sapiens), O75874; IDH1-R132H enzyme, NADPH consumption, diaphorase/resazurin fluorescence; active means well fitted inhibition curve with a large enough effect; inconclusive means small, poorly fitted or top-dose-only effect; inactive means no such curve, though single readings can be large or run the other way; further: potency means the concentration at half of the fitted maximal effect; on the % scale 0 is the no-effect control and ±100 the full control effect; nearly all actives have a fitted effect of over 65% in size
# Target sequence (O75874 whole entry R132H, stated change not applied): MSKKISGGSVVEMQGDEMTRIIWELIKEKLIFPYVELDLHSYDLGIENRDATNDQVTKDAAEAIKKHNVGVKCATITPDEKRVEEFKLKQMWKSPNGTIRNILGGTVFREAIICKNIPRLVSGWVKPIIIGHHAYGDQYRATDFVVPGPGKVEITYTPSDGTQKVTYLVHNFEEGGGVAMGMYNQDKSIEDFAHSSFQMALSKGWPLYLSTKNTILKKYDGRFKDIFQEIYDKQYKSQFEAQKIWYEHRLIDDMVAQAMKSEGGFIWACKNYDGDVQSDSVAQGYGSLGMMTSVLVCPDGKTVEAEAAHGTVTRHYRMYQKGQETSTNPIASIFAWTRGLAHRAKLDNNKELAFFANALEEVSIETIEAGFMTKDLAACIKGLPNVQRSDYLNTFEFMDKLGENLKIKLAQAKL
#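 IDH1-R132H (0.5 ug/mL dispensed) in pH 7.5 Tris buffer was preincubated 30 min with compound, then given a substrate mix of 0.016 mM NADPH and 2 mM alpha-KG for 80 min at room temperature; remaining NADPH was read by diaphorase/resazurin fluorescence.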
# Akt phos inh – HTS Assay for Inhibitors of Akt Phophorylation: Primary Screen; Neuro2A IGF-stimulated pAkt S473 HTRF, 20 min; active compounds read low; AID 651550, 2012; activity change, % for hits at 50 µM; 360,000 tested, 0.32% active; in the data active means activity change below about -80%; inconclusive means mostly about -51% to -80%; further: on the % scale 0 is the no-effect control and ±100 the full control effect
#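 Neuro2A cells (4,500/well, DMEM with 0.5% FBS) were treated with compound at a single 50 µM final concentration, stimulated with 6 nM IGF for 20 min at 37 °C, and lysed. Phospho-Akt Ser473 was read by HTRF as 665/615 ratio ×10^4.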
# CXXC DNA block – qHTS Fluorescence Polarization Assay for Inhibitors of MLL CXXC domain - DNA interaction; Histone-lysine N-methyltransferase 2A (Homo sapiens), Q03164; MLL-CXXC / FITC-HOXA9 DNA fluorescence polarization; Potency, µM (series often up to 115 µM), without a hit: at the top dose activity change, negative = inhibition, hits mostly inhibitors; 290,000 tested, 0.037% active; AID 2662, 2010; active means well fitted inhibition curve with a large enough effect in the polarisation, with a control signal flat, not every such curve was filed as active; inconclusive means small, poorly fitted or top-dose-only effect, or effect the other way, or a change in a side signal; inactive means no such curve, though single readings can be large or run the other way; the % refers to the polarisation; further: potency means the concentration at half of the fitted maximal effect
#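 Purified MLL-CXXC (added from a 7 uM solution) was preincubated 5 min at ambient with pinned compounds in 50 mM Tris-HCl pH 7.5, 50 mM NaCl, 1 mM DTT, 0.05% BSA. Fluorescein-labeled HOX-A9 DNA (50 nM solution) followed, 30 min, then polarization read.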
# Menin MLL FP FL – qHTS Assay for Inhibitors Targeting the Menin-MLL Interaction in MLL Related Leukemias: Competition With Fluorescein Labeled MLL-derived Peptide; Fluorescence polarization, fluorescein-MLL peptide displacement from menin; FP activity change, % at 61.4 µM; 290,000 tested, under 10 active; active means well fitted curve in the direction sought with a large enough effect in the polarisation, not every such curve was filed as active; inconclusive means small, poorly fitted or top-dose-only effect, or effect the other way, or a change in a side signal; inactive means no such curve, though single readings can be large or run the other way; the % refers to the polarisation; further: % of control where 0% means no effect
# Menin MLL FP TR – qHTS Assay for Inhibitors Targeting the Menin-MLL Interaction in MLL Related Leukemias: Competition With Texas Red Labeled MLL-derived Mutant Peptide; O00255; Menin + Texas Red MLL mutant peptide, fluorescence polarization; Potency, µM (top dose mostly 61.6 µM), inactives show top-dose FP activity change, negative = inhibition, usual class: inhibitors; 270,000 tested, 0.23% active; active means well fitted inhibition curve with a large enough effect in the polarisation, with a control signal flat, not every such curve was filed as active; inconclusive means small, poorly fitted or top-dose-only effect, or effect the other way, or a change in a side signal; inactive means no such curve, though single readings can be large or run the other way; the % refers to the polarisation; further: potency means the concentration at half of the fitted maximal effect; % of control where 0% means no effect
# LDHA block – qHTS assay for inhibitors of human lactate dehydrogenase; purified LDHA, NADH/diaphorase-resazurin fluorescence; active compounds read low; activity change, % (values are at about 110 or 230 µM); 480,000 tested, 0.15% active; AID 1347041, 2019; in the data active means activity change below about -30%; inconclusive means mostly about -25% to -30%;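 further: plate controls were DMSO wells for no effect and wells without enzyme for full effect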
#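 Resorufin fluorescence (ex540/em590), read at 0 and 20 min after diaphorase/resazurin addition, reports the NADH left after a 5 min room-temperature reaction of 2 nM human LDH5 with 0.06 mM NADH and 0.2 mM pyruvate.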
# * hit, by the source's call; i = inactive; ? = inconclusive; nt = not tested or not shown; ! = not active in a repeat.
SMILES,IDH1 R132H inh,Akt phos inh,CXXC DNA block,Menin MLL FP FL,Menin MLL FP TR,LDHA block
Cc1ccc(OCC(O)Cn2c(=N)n(CCN3CCCCC3)c3ccccc32)cc1 (configuration not stated),3.4%,-113.4%*,22.3%,6.8,-24.7%,-13.3
CC(OC(=O)c1ccc(-n2cnnn2)cc1)C(=O)Nc1ccc(N2CCOCC2)cc1 (configuration not stated),nt,nt,nt,nt,nt,2.6
Cc1cnc(NC(=O)C(C)N2CCN(C)CC2)s1 (configuration not stated),-1.8%,i,-11.9%,-3.8,?,-30.6*
Cc1ccc(-n2cc(C(=O)c3ccc(F)cc3)nn2)cc1Cl,0.9%,-120.8%*,-14.6%,1.0,-15.7%,-5.7
COC(=O)c1cc2c(-c3ccccc3)c(C)c3ccccn3c-2c1C(=O)OC,6.9%,?,-1.2%,?,35.5µM*,-5.6
CC(=O)c1cccc(Nc2nc(-c3cccc(C)c3)nc3ccccc23)c1,3.1%,nt,nt,nt,nt,8.2
CCc1ccc2c(c1)-c1ccccc1S(=O)(=O)N2CC(=O)N(CC)CC,nt,nt,nt,nt,nt,26.4
O=C(CN(Cc1ccco1)C(=O)CNS(=O)(=O)c1ccc(F)cc1)NCc1ccccc1,-1.9%,i,0.6%,nt,nt,-11.7
C1=C(c2ccccc2)Nc2nnnn2C1c1cccs1 (configuration not stated),-0.9%,-110.5%*,?,2.1,?,-3.9
CC(C)c1nc2sc3c(NCc4ccco4)ncnc3c2c2c1COC(C)(C)C2,-3.1%,-104.5%*,9.1%,10.3,-0.4%,4.4
CCN(CC)S(=O)(=O)c1cccc(C(=O)Nc2ccc(Cl)cn2)c1,0.1%,i,-8.5%,0.1,17.8%,1.6
O=C(Nc1nccs1)c1cccc(S(=O)(=O)N2CCOCC2)c1,2.9%,-114.0%*,7.8%,6.1,0.0%,-4.2
COCCN(CCOC)S(=O)(=O)c1ccc(C(=O)NC2CCN(Cc3ccccc3)CC2)cc1,5.1%,-113.4%*,-3.9%,1.2,-5.0%,-1.2
CC(O)CNCCCOc1ccc(C(C)(C)c2ccccc2)cc1 (configuration not stated),nt,nt,nt,nt,nt,-1.7
O=C(Nc1ccc([N+](=O)[O-])cc1Cl)c1cc(Cl)cc(Cl)c1O,nt,nt,nt,nt,nt,1.7
COc1ccc2[nH]c(=O)c(COC(=O)c3ccco3)cc2c1,9.9%,-113.8%*,17.2%,0.7,9.4%,-4.8
CCN(CC)S(=O)(=O)c1cc(C(=O)Nc2ccc(Cl)cn2)ccc1C,2.9%,-113.6%*,18.7%,1.5,21.5%,-0.7
Cc1ccc(C(C(=O)NC2CCCC2)N(Cc2cccnc2)C(=O)c2snc(C(N)=O)c2N)o1 (configuration not stated),0.7%,-118.6%*,-5.4%,-0.2,-19.3%,-2.8
N#C/C(=C/c1ccccc1OC(F)F)C(=O)c1ccccc1,nt,nt,nt,nt,nt,1.7
COC(=O)C1OC2(OC1C(=O)OC)c1ccccc1-c1ccccc12 (configuration not stated),3.3%,-119.7%*,2.7%,7.6,-11.5%,-1.1
CCN(CC)C(=O)c1sc2c(c1C)c(=O)n(-c1ccccc1)c(=O)n2Cc1cc(=O)n2ccccc2n1,-8.0%,nt,nt,nt,nt,-3.3
CCOC(=O)/C(C#N)=C/C=C1\C=Cc2ccccc2N1CC,2.7%,i,177.2%,?,25.1µM*,0.1
O=C(NCCc1ccccc1)c1cc(S(=O)(=O)N2CCOCC2)ccc1F,14.1%,i,12.1%,-2.5,5.0%,2.3
CCCCCc1nc(-c2nonc2N)no1,0.7%,-120.3%*,-13.7%,2.8,11.3%,-3.8
CC(=O)Nc1ccc(-c2cn3ccsc3n2)cc1,-3.6%,i,3.4%,0.8,7.0%,-1.6
SMILES,IDH1 R132H inh,Akt phos inh,CXXC DNA block,Menin MLL FP FL,Menin MLL FP TR,LDHA block
COc1ccc(-c2cc(=O)c3cc(OC(=O)C(C)C)ccc3o2)cc1,nt,nt,nt,nt,nt,12.3
Cc1ccc(C)c(S(=O)(=O)Nc2nc3ccccc3nc2Nc2ccc(F)cc2)c1,nt,nt,nt,nt,nt,-2.8
Cc1cccc(C)c1OCC(=O)Nc1cccc2cccnc12,nt,nt,nt,nt,nt,10.4
O=C(Nc1ccc(Cl)c(Cl)c1)C1CCN(c2ncnc3nc[nH]c23)CC1,nt,nt,nt,nt,nt,-3.0
CN(C)Cc1c(C(=O)N/N=C/c2cccc(OCc3c(F)cccc3Cl)c2)nnn1-c1nonc1N,-2.4%,i,44.3%,nt,nt,-3.9
CC(C)C(NC(=O)Cn1nnn(-c2ccccc2)c1=O)c1ccccc1 (configuration not stated),nt,nt,nt,nt,nt,0.0
COC(=O)c1sc2nc(C)cc(C)c2c1N,13.3%,i,13.6%,0.8,18.5%,3.1
O=C(N/N=C/c1ccncc1)c1ccccn1,-1.4%,i,-9.1%,-14.0,100µM*,-0.8
Cn1nc(C(=O)NC(Cc2ccc(O)cc2)C(=O)O)c2ccccc2c1=O (configuration not stated),nt,nt,nt,nt,nt,8.1
Cc1ccc2c(=O)cc(C(=O)Nc3ccc(F)cc3)oc2c1,nt,nt,nt,nt,nt,-1.1
Cc1ccc(-c2nc3ccccc3s2)cc1S(=O)(=O)N1CCOCC1,4.2%,-90.0%*,-1.1%,-0.7,8.5%,6.0
O=C(CCl)NC(NC(=O)CCl)c1ccccc1F,nt,nt,nt,nt,nt,2.7
Cc1cc2oc(=O)cc(CN3CCN(Cc4ccccc4)CC3)c2cc1Cl,5.2%,-110.5%*,2.3%,5.3,-26.7%,-15.1
Cc1csc(SCC(=O)Nc2nc3ccccc3s2)n1,3.5%,-114.8%*,1.5%,3.5,8.1%,-8.8
O=C(N/N=C/c1ccncc1)c1cnccn1,12.2%,i,8.7%,3.8,nt,-3.1
Cc1ccc(-c2n[nH]c(=O)c3ccccc23)cc1S(N)(=O)=O,6.5%,i,0.2%,2.9,0.7%,-30.2*!
O=C1CC(c2ccccc2F)c2ncn(-c3ccccc3F)c2N1 (configuration not stated),nt,nt,nt,nt,nt,16.5
CCC(C)NS(=O)(=O)c1ccc(OC)c(Cl)c1Cl (configuration not stated),0.0%,-122.1%*,7.0%,3.3,-9.1%,-5.8
O=C(NCc1ccc2c(c1)OCO2)c1n[nH]nc1Nc1ccc(F)cc1,nt,nt,nt,nt,nt,3.0
CCc1ccc(C(C)NC(=O)/C(C#N)=C\c2cn[nH]c2-c2ccccc2)cc1 (configuration not stated),7.4%,-83.3%*,-3.2%,6.5,-1.1%,0.8
NS(=O)(=O)c1ccc(NC(=O)Cn2ncc3c2-c2ccccc2OC3)cc1,-7.7%,i,-8.3%,4.3,-5.1%,-33.5*
CCCNC(=O)C(C)OC(=O)c1cc2ccc(OC)cc2nc1C (configuration not stated),nt,nt,nt,nt,nt,8.5
COC(=O)[C@@H](NC(=O)Nc1cccc(C)c1C)C(C)C,nt,nt,nt,nt,nt,-0.3
